Test results taken from ChEMBL document CHEMBL3433997, “St. Jude Leishmania screening dataset” (2016).

What was measured:
Type in all cases: functional
[1] = molecular target: Solute carrier family 2, facilitated glucose transporter member 1 (Homo sapiens) (UniProt P11166); test: ST_JUDE_LEISH: Cytotoxicity at 2uM final concentration against transgenic Leishmania Mexicana promastigotes LmGLUT1 that are glucose transport deficient and complemented with the human glucose transporter GLUT1. Activity is measured by DNA content using SYBR green in vitro
Sequence of Solute carrier family 2, facilitated glucose transporter member 1 (Homo sapiens) (P11166 whole entry): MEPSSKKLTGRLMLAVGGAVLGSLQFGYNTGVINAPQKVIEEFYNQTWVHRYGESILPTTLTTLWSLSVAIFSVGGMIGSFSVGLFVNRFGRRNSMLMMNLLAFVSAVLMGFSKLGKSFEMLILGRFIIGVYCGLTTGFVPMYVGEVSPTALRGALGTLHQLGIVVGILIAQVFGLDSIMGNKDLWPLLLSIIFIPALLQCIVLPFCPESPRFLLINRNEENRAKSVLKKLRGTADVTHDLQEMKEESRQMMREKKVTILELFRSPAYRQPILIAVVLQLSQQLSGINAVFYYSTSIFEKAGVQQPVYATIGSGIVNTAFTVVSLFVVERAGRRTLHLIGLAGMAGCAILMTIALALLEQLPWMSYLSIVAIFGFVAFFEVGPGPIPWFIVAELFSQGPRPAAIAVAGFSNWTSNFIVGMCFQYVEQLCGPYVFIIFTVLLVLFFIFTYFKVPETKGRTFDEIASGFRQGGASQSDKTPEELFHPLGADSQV

[2] = molecular target: Hexose transporter 1 (Plasmodium falciparum) (UniProt O97467); test: ST_JUDE_LEISH: Cytotoxicity at 2uM final concentration against transgenic Leishmania Mexicana promastigotes LmPfHT that are glucose transport deficient and complemented with the Plasmodium falciparum hexose transporter. Activity is measured by DNA content using SYBR green in vitro
[3] = molecular target: Glucose transporter (Leishmania mexicana) (UniProt O61059); test: ST_JUDE_LEISH: Cytotoxicity at 2uM final concentration against transgenic Leishmania Mexicana promastigotes LmGT2 that are glucose transport deficient and complemented with the L. Mexicana glucose transporter 2. Activity is measured by DNA content using SYBR green in vitro

Compound	inhibition [1]	inhibition [2]	inhibition [3]
CC(C)c1ccc2[nH]c(C(=O)NC3CCC(N4CCCc5ccc(C#N)cc5C4)CC3)cc2c1 (configuration not stated)	3.48%	0.9%	1.58%
COc1ccc2[nH]c(C)cc(=NN=Cc3ccc(F)cc3)c2c1	4.47%	5.21%	1.88%
CC(C)COc1ccc(Cl)cc1Cc1ccc(-c2nc3ccc(Cl)cc3[nH]2)o1	-1.56%	2.55%	1.16%
COc1ccc(NC(=O)[C@H](CC(C)C)Nc2cc(C)nc(NCCc3ccccc3)n2)cc1	3.57%	3.69%	1.94%
